Source: PubChem BioAssay AID1159580 (chemical genetic matrix, 2015)
Where “and” joins values, the source holds several entries; their conditions need not be identical. Equal entries are not always repeated. The whole screen tested about 5,500 compounds, of which about 2,000 (36%) were called active. Roughly 18% stayed inconclusive and do not appear here. No stated cut-off is given here; in the data, active means normalized growth mostly below about 0.91 (no sharp cut-off); inconclusive means no clear call, values can overlap the other calls; inactive means mostly above about 0.92. The list shows a part of the results.

Test: chemical genetic growth profiling, strain panel (AID 1159580);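 further: tested at 20 µM; growth read once vehicle control cultures reached saturation at 30 °C; 1 = growth at the plate median or of vehicle wells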
Details: S. cerevisiae deletion strains, growth OD

Measured: normalized growth

CC(=O)OCC(=O)[C@H]1CCC2C3CCC4=CC(=O)CC[C@]4(C)C3CC[C@@]21C (stereo partly drawn)
0.752 (active) and 0.988 (inactive): locus YJL095W, strain BCK1, stronger effect = lower value
active: locus YAL013W, strain DEP1, stronger effect = lower value 0.886 | locus YDL074C, strain BRE1, stronger effect = lower value 0.777 | locus YDL134C, strain PPH21, stronger effect = lower value 0.826 | locus YDR162C, strain NBP2, stronger effect = lower value 0.78 | locus YDR392W, strain spt3, stronger effect = lower value 0.56 | locus YDR502C, strain sam2, stronger effect = lower value 0.899 | locus YER155C, strain BEM2 (second series), stronger effect = lower value 0.835 | locus YER155C, strain BEM2, stronger effect = lower value 0.92 | locus YER167W, strain BCK2, stronger effect = lower value 0.829 | locus YGR135W, strain pre9, stronger effect = lower value 0.84 | locus YGR252W, strain gcn5, stronger effect = lower value 0.72 | locus YIL066C, strain RNR3, stronger effect = lower value 0.809 | locus YIR030C, strain dcg1, stronger effect = lower value 0.927 | locus YJR043C, strain POL32, stronger effect = lower value 0.797 | locus YKR001C, strain vps1, stronger effect = lower value 0.777 | locus YLR330W, strain CHS5, stronger effect = lower value 0.864 | locus YLR342W, strain FKS1 (second series), stronger effect = lower value 0.726 | locus YLR418C, strain cdc73, stronger effect = lower value 0.691 | locus YML032C, strain rad52, stronger effect = lower value 0.896 | locus YNL298W, strain CLA4, stronger effect = lower value 0.893 | locus YNL307C, strain MCK1, stronger effect = lower value 0.596 | locus YOL147C, strain pex11, stronger effect = lower value 0.93 | locus YOR144C, strain elg1, stronger effect = lower value 0.929 | locus YOR184W, strain ser1, stronger effect = lower value 0.759 | locus YOR270C, strain vph1, stronger effect = lower value 0.734 | locus YPR167C, strain met16, stronger effect = lower value 0.921
inactive: locus YAL021C, strain ccr4, stronger effect = lower value 0.94 | locus YAL026C, strain drs2, stronger effect = lower value 0.978 | locus YAL030W, strain snc1, stronger effect = lower value 0.979 | locus YBL061C, strain skt5, stronger effect = lower value 0.967 | locus YBR009C, strain hhf1, stronger effect = lower value 0.986 | locus YBR021W, strain FUR4, stronger effect = lower value 0.898 | locus YBR023C, strain chs3, stronger effect = lower value 0.94 | locus YBR171W, strain sec66, stronger effect = lower value 0.927 | locus YBR229C, strain ROT2, stronger effect = lower value 0.969 | locus YBR231C, strain swc5, stronger effect = lower value 1 | locus YBR279W, strain paf1, stronger effect = lower value 0.976 | locus YCL011C, strain gbp2, stronger effect = lower value 0.969 | locus YCL016C, strain dcc1, stronger effect = lower value 0.961 | locus YCL029C, strain bik1, stronger effect = lower value 0.957 | locus YCL061C, strain MRC1, stronger effect = lower value 0.984 | locus YCL069W, strain vba3, stronger effect = lower value 0.98 | locus YCR088W, strain abp1, stronger effect = lower value 0.972 | locus YDL005C, strain med2, stronger effect = lower value 0.964 | locus YDL035C, strain GPR1, stronger effect = lower value 0.86 | locus YDL040C, strain nat1, stronger effect = lower value 0.973 | locus YDL101C, strain DUN1, stronger effect = lower value 0.961 | locus YDL185W, strain tfp1, stronger effect = lower value 0.949 | locus YDL192W, strain arf1, stronger effect = lower value 0.935 | locus YDR001C, strain nth1, stronger effect = lower value 0.972 | locus YDR069C, strain doa4, stronger effect = lower value 0.967 | locus YDR101C, strain arx1, stronger effect = lower value 0.954 | locus YDR137W, strain rgp1, stronger effect = lower value 1.11 | locus YDR159W, strain sac3, stronger effect = lower value 0.885 | locus YDR195W, strain ref2 1.07 | locus YDR297W, strain sur2, stronger effect = lower value 0.975 | locus YDR318W, strain mcm21, stronger effect = lower value 0.929 | locus YDR334W, strain swr1, stronger effect = lower value 0.971 | locus YDR335W, strain msn5, stronger effect = lower value 0.988 | locus YDR388W, stronger effect = lower value 0.94 | locus YEL003W, strain gim4, stronger effect = lower value 0.994 | locus YEL037C, strain rad23, stronger effect = lower value 0.977 | locus YEL061C, strain CIN8 (second series), stronger effect = lower value 0.977 | locus YEL061C, strain CIN8, stronger effect = lower value 0.944 | locus YER015W, strain faa2, stronger effect = lower value 0.969 | locus YER016W, strain bim1, stronger effect = lower value 0.962 | locus YER110C, stronger effect = lower value 0.943 | locus YER111C, strain swi4, stronger effect = lower value 0.971 | locus YFR010W, strain ubp6, stronger effect = lower value 0.994 | locus YGL078C, strain dbp3, stronger effect = lower value 0.961 | locus YGL086W, strain mad1, stronger effect = lower value 0.934 | locus YGL167C, strain pmr1, stronger effect = lower value 0.951 | locus YGL173C, strain kem1, stronger effect = lower value 0.948 | locus YGL227W, strain vid30, stronger effect = lower value 0.992 | locus YGL240W, strain doc1, stronger effect = lower value 0.95 | locus YGL248W, strain PDE1, stronger effect = lower value 0.927 | locus YGL253W, strain hxk2, stronger effect = lower value 0.919 | locus YHR013C, strain ard1, stronger effect = lower value 0.997 | locus YHR027C, strain rpn1, stronger effect = lower value 0.996 | locus YHR030C, strain SLT2, stronger effect = lower value 0.944 and 1.02 | locus YHR079C, strain IRE1 (second series), stronger effect = lower value 0.956 | locus YHR079C, strain IRE1, stronger effect = lower value 1.02 | locus YHR094C, strain hxt1, stronger effect = lower value 0.956 | locus YHR129C, strain ARP1, stronger effect = lower value 0.944 | locus YHR142W, strain chs7, stronger effect = lower value 0.944 | locus YHR200W, strain rpn10, stronger effect = lower value 0.924 | locus YIL073C, strain SPO22, stronger effect = lower value 0.828 | locus YIL125W, strain kgd1, stronger effect = lower value 0.955 | locus YJL092W, strain hpr5, stronger effect = lower value 0.976 | locus YJL095W, strain BCK1 (second series), stronger effect = lower value 0.965 | locus YJL115W, strain asf1, stronger effect = lower value 0.984 | locus YJL129C, strain trk1, stronger effect = lower value 0.931 | locus YJL134W, strain LCB3, stronger effect = lower value 0.976 | locus YJL154C, strain vps35, stronger effect = lower value 0.98 | locus YJL164C, strain tpk1, stronger effect = lower value 0.978 | locus YJL166W, strain qcr8, stronger effect = lower value 0.989 | locus YJL168C, strain set2, stronger effect = lower value 0.96 | locus YJL187C, strain SWE1 (second series), stronger effect = lower value 0.935 | locus YJR066W, strain TOR1, stronger effect = lower value 0.956 | locus YKL009W, strain mrt4, stronger effect = lower value 0.909 | locus YKL068W, stronger effect = lower value 0.956 | locus YKL085W, strain MDH1 (second series), stronger effect = lower value 0.934 | locus YKL085W, strain MDH1, stronger effect = lower value 0.934 | locus YKL160W, strain elf1, stronger effect = lower value 0.964 | locus YKR026C, strain gcn3, stronger effect = lower value 0.977 | locus YKR091W, strain srl3, stronger effect = lower value 0.98 | locus YLL001W, strain dnm1, stronger effect = lower value 0.985 | locus YLL026W, stronger effect = lower value 0.992 | locus YLL041C, strain sdh2, stronger effect = lower value 0.986 | locus YLR027C, strain aat2, stronger effect = lower value 0.97 | locus YLR039C, strain RIC1, stronger effect = lower value 0.772 | locus YLR058C, strain SHM2, stronger effect = lower value 0.942 | locus YLR102C, strain apc9, stronger effect = lower value 0.956 | locus YLR113W, strain HOG1, stronger effect = lower value 0.951 | locus YLR221C, strain rsa3, stronger effect = lower value 0.972 | locus YLR258W, strain gsy2, stronger effect = lower value 0.958 | locus YLR262C, strain YPT6 (second series), stronger effect = lower value 1.04 | locus YLR262C, strain YPT6, stronger effect = lower value 0.754 | locus YLR268W, strain sec22, stronger effect = lower value 0.919 | locus YLR320W, strain mms22, stronger effect = lower value 0.881 | locus YLR342W, strain FKS1, stronger effect = lower value 0.926 | locus YLR357W, strain rsc2, stronger effect = lower value 1.02 | locus YLR370C, strain arc18, stronger effect = lower value 0.958 | locus YLR371W, strain rom2, stronger effect = lower value 0.966 | locus YLR384C, strain iki3, stronger effect = lower value 0.987 | locus YML016C, strain PPZ1, stronger effect = lower value 0.962 | locus YML120C, strain ndi1, stronger effect = lower value 0.979 | locus YML124C, strain tub3, stronger effect = lower value 0.938 | locus YMR058W, strain fet3, stronger effect = lower value 0.959 | locus YMR078C, strain ctf18, stronger effect = lower value 0.923 | locus YMR125W, strain sto1, stronger effect = lower value 0.986 | locus YMR129W, stronger effect = lower value 0.985 | locus YMR205C, strain PFK2, stronger effect = lower value 0.909 | locus YMR223W, strain ubp8, stronger effect = lower value 0.905 | locus YMR231W, strain pep5, stronger effect = lower value 0.988 | locus YMR307W, strain GAS1, stronger effect = lower value 0.744 | locus YNL067W, strain RPL9B, stronger effect = lower value 0.965 | locus YNL071W, strain lat1, stronger effect = lower value 0.923 | locus YNL153C, strain GIM3, stronger effect = lower value 0.962 | locus YNL183C, strain NPR1, stronger effect = lower value 0.961 | locus YNL209W, strain ssb2, stronger effect = lower value 0.979 | locus YNL233W, strain BNI4, stronger effect = lower value 0.871 | locus YNL248C, strain rpa49, stronger effect = lower value 0.945 | locus YNL250W, strain rad50, stronger effect = lower value 0.978 | locus YNL271C, strain bni1, stronger effect = lower value 0.938 | locus YNL322C, strain KRE1 (second series), stronger effect = lower value 0.951 | locus YNR049C, strain mso1, stronger effect = lower value 0.989 | locus YNR052C, strain pop2, stronger effect = lower value 0.986 | locus YOL012C, strain htz1 1.17 | locus YOR001W, strain rrp6, stronger effect = lower value 0.999 | locus YOR061W, strain CKA2, stronger effect = lower value 0.943 | locus YOR069W, strain VPS5, stronger effect = lower value 0.983 | locus YOR070C, strain gyp1, stronger effect = lower value 0.974 | locus YOR080W, strain dia2, stronger effect = lower value 0.987 | locus YOR083W, strain WHI5, stronger effect = lower value 0.9 | locus YOR106W, strain vam3, stronger effect = lower value 0.941 | locus YOR136W, strain idh2, stronger effect = lower value 0.965 | locus YOR231W, strain MKK1, stronger effect = lower value 0.983 | locus YOR265W, strain rbl2, stronger effect = lower value 0.98 | locus YOR290C, strain snf2, stronger effect = lower value 0.961 | locus YOR316C, strain cot1, stronger effect = lower value 0.947 | locus YPL051W, strain arl3, stronger effect = lower value 0.968 | locus YPL055C, strain LGE1, stronger effect = lower value 0.861 | locus YPL078C, strain atp4, stronger effect = lower value 0.903 | locus YPL106C, strain sse1, stronger effect = lower value 1.04 | locus YPL240C, strain hsp82, stronger effect = lower value 0.982 | locus YPL241C, strain CIN2, stronger effect = lower value 0.963 | locus YPL256C, strain CLN2, stronger effect = lower value 1.01 | locus YPR119W, strain clb2, stronger effect = lower value 0.948 | locus YPR141C, strain kar3, stronger effect = lower value 0.954 | locus YPR163C, strain tif3, stronger effect = lower value 0.916 | strain wtn01, stronger effect = lower value 0.949
